Tb PFK block: T. brucei PFK enzyme inhibition; Potency, µM (highest dose often 57.5 µM), for inactives: at the highest dose activity, negative = inhibition, most hits filed as inhibitors; 330,000 compounds, 0.17% hits; T. brucei PFK, ADP-Glo luminescence;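 further: 0% = uninhibited 1x PFK enzyme wells and -100% = no-enzyme wells; nearly all actives have a fitted effect of over 60% in size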
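ADP-Glo luminescence quantified ADP after 45 min at room temperature, with 1.25 nM T. brucei PFK, 0.1 mM ATP and 0.5 mM fructose-6-phosphate in pH 8.0 TEA buffer. qHTS titrations up to 57 µM; curves classified by quality.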
TDP1 inh: TDP1 (human) enzyme inhibition | Q9NUW8 | Potency, µM (titrated, usually from 130 µM), for inactives: at the top dose activity change, negative = inhibition, most hits filed as inhibitors | AID 485290 | 350,000 compounds, 0.28% hits | recombinant TDP1, AlphaScreen DNA substrate cleavage; further: on the % scale 0 is the no-effect control and ±100 the full control effect; nearly all actives have a fitted effect of over 40% in size
Target sequence (Q9NUW8 whole entry, looked up): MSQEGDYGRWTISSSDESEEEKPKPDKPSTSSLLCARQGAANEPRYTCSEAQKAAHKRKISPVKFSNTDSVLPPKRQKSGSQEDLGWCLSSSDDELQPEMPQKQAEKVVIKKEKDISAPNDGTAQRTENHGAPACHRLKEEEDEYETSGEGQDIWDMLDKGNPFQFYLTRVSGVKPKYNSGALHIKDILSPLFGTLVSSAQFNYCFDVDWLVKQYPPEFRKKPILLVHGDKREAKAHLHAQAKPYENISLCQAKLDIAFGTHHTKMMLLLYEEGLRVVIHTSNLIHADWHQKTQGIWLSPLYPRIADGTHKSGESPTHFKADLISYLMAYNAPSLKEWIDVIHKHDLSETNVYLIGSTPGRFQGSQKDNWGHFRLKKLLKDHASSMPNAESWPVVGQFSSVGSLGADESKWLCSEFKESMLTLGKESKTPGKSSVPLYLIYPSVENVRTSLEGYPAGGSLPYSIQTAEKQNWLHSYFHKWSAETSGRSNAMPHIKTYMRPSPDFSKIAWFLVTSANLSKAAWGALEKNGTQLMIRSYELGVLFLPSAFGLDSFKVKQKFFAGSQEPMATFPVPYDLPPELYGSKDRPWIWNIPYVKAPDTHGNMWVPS
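Compounds were preincubated with Tdp1 (1 nM final) for 15 min at room temperature before substrate (15 nM final) started a 5 min reaction; beads (10 ug/ml final) were then added for 10 min before AlphaScreen detection.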
VDR inhibitor: vitamin D3 receptor (human) inhibition; VDR-SRC2-3 peptide fluorescence polarization, 2 h; 400,000 compounds, 0.93% hits; AID 504847; P11473; Potency, µM, without a hit: max response, negative = inhibition, actives largely listed as inhibitors; further: on the % scale 0 is the no-effect control and ±100 the full control effect
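After 23 nl compound addition and a short centrifugation, plates sat for 2 hours at ambient temperature; polarization of fluorescence then indicated loss of VDR binding to peptide SRC2-3.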
ASM inhibitor: blocks human secretory acid sphingomyelinase; placental ASM, HMU-PC fluorogenic substrate, 60 min; Potency, µM (top dose mostly 57.5 µM), without a hit: at the highest dose activity change, negative = inhibition, most hits filed as inhibitors; 340,000 compounds, 0.006% hits; AID 504937
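Steps: dispense placental human ASM, pin compound, wait 10 min at room temperature, add HMU-PC0 substrate at 9 uM final, incubate 60 min at 37 °C, add stop solution raising pH to 10, read fluorescence.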
Pin1 inhibitor: blocks the human prolyl isomerase Pin1; Pin1 FP peptide displacement, HiFluor488, 10 min; Q13526; 390,000 compounds, 0.009% hits; Potency, µM (highest dose often 115 µM), for the others: at the highest dose activity, negative = inhibition, usual class: inhibitors; AID 504891; active means well fitted inhibition curve with a large enough effect in the polarisation, with a control signal flat, not every such curve was filed as active; inconclusive means small, poorly fitted or top-dose-only effect, or effect the other way, or a change in a side signal; inactive means no such curve, though single readings can be large or run the other way; the % refers to the polarisation; further: on the % scale 0 is the no-effect control and ±100 the full control effect
PLK1 PBD inh: inhibitors of human PLK1 polo-box domain binding; P53350; Potency, µM, for inactives: max response, negative = inhibition, actives largely listed as inhibitors; AID 720504; 360,000 compounds, 2.8% hits; Plk1 PBD binding of FITC phosphopeptide, fluorescence polarization; further: series mostly up to about 57 µM; on the % scale 0 is the no-effect control and ±100 the full control effect; nearly all actives have a fitted effect of over 65% in size
* hit, by the source's call; ? = inconclusive; . = no result given; ! = a repeat was not active; [ ] = remark or other dose. Only some compounds are listed: those with a hit (about 3.1% of all), similar ones and a draw of the others. Unless noted, the call rests on the fitted dose curve; in most records, active means well fitted curve in the direction sought with a large enough effect; inconclusive means small, poorly fitted or top-dose-only effect, or another doubt; inactive means no such curve, though single readings can be large; an effect the other way counts as inactive or inconclusive. Potency means the concentration at half of the fitted maximal effect.

SMILES	Tb PFK block	TDP1 inh	VDR inhibitor	ASM inhibitor	Pin1 inhibitor	PLK1 PBD inh
COC(=O)c1cc(=O)nc(NN=C2CCCCC2)s1	.	.	.	.	.	-5%
Oc1c(Cl)cc(Cl)cc1/C=N/c1nccs1	-5%	2%	79µM*	4%	?	34µM*
Cc1cc(N2C(=O)c3ccccc3C2=O)no1	.	0%	.	.	3%	.
c1ccc(COC[C@@H]2CO2)cc1	.	12%	-1%	.	.	.
O=S1(=O)[C@H]2C[C@@H]3C=C[C@@]2(CN1Cc1ccc(Cl)cc1)O3	4%	.	-3%	9%	-1%	-1%
COc1cccc(-n2nnnc2SCC(=O)Nc2ccc(C(C)=O)cc2)c1	6%	5%	?	-3%	5%	24µM*
O=C(COc1cccc(F)c1)Nc1nc(-c2ccccn2)cs1	.	.	.	.	.	11µM*
CCOc1cc(/C=C2\C(=N)N3N=CSC3=NC2=O)ccc1OS(=O)(=O)c1ccccc1	3%	6%[56.1 µM]	?	-3%	14%	24µM*
Cc1ccc(NC(=S)Nc2ccc3[nH]c(=O)[nH]c3c2)cc1	-8%	7%	?	0%	-16%	19µM*
COc1ccc(S(=O)(=O)N2CCN(c3ccc(C)cc3C)CC2)cc1OC	-1%	2%	-27%	-7%	0%	24µM*
O=c1[nH]n(-c2ccccc2)c(=O)c2ccccc12	-1%	-3%	-15%	4%	2%	-9%
CN(CCCc1cnc[nH]1)C(=S)NCCCN(Cc1ccc(Cl)cc1)c1ccc(Br)cn1	.	.	-10%	.	?	.
CCc1nn(CC(=O)Nc2ccc(C)c(F)c2)c(=O)c2cc3cc(C)ccc3n12	.	3%	-6%	.	0%	.
COc1ccc(N(CC(=O)NCc2ccco2)S(=O)(=O)c2ccc(C)cc2)cc1OC	0%	13%[0.0935 µM]	0%	2%	-4%	-13%
O=C(O)c1ccc(C[n+]2c(-c3ccccc3)csc2Nc2ccccc2)cc1	0%	3%	-18%	4%	-2%	?
Cc1sc(NC(=O)Nc2ccccc2)c(C(N)=O)c1C	-17%	8%	89µM*	11%	-1%	-30%
COc1ccccc1C(=O)N/C(=C\c1cn(S(=O)(=O)N(C)C)c2ccccc12)C(=O)NCCCn1ccnc1	.	3%	24%	.	-3%	.
O=C(Nc1nccs1)c1ccc(Br)o1	-2%	5%	9%	7%	2%	-2%
Cc1cc(C)c(SSc2nnnn2-c2ccccc2)c(C)c1	.	.	.	.	.	3µM*
CCOc1ccccc1NC(=O)C(C)Sc1nc(-c2ccccc2)c(C#N)c(=O)[nH]1 (stereo not drawn)	.	8%	-2%	.	-19%	.
O=C1/C(=C\c2cc(Br)cc(Br)c2O)SC(=S)N1Cc1ccccc1	3%	.	50µM*	-5%	16%	9.5µM*
O=C(NC(=S)Nc1cccnc1Cl)c1ccco1	-4%	0%	0%	1%	-1%	27µM*
COc1cc2c(C#N)c(N3CCCC3)nc(N)c2c(N)n1	1%	.	28µM*!	42%	?	-11%
Cc1ccc(Nc2nc(N)nc(CSc3nncn3C)n2)cc1	0%	6%[56.1 µM]	4%	0%	?	0%
O=C(CSc1cccc2cccnc12)OCC(=O)c1ccc(Br)cc1	1%	8%	14%	-3%	-1%	-3%
SMILES	Tb PFK block	TDP1 inh	VDR inhibitor	ASM inhibitor	Pin1 inhibitor	PLK1 PBD inh
N=c1c2c(ccn1CCCc1ccccc1)Oc1ccc3ccccc3c1C2c1ccccc1 (stereo not drawn)	.	.	.	.	32%	.
Cc1cc2c(s1)c1cnn(Cc3cc(Cl)ccc3F)c(=O)c1n2C	.	.	.	.	-4%	.
CC(=O)Nc1sc2c(c1-c1ccccc1)CCNC2	.	.	.	.	-4%	.
Cc1ccc(-c2csc3nc[nH]c(=O)c23)cc1	-1%	-2%	0%	4%	4%	-11%
C[C@]12O[C@H](C[C@]1(O)CO)n1c3ccccc3c3c4c(c5c6ccccc6n2c5c31)CNC4=O	.	.	-7%	.	.	.
O=C(C1CCCN(c2ncnc3c2nc2n3CCCCC2)C1)N1CCN(c2ccc(F)cc2)CC1 (stereo not drawn)	2%	7%	-9%	-6%	-3%	27µM*
N#C/C(=C/c1ccc(N2CCCCCC2)o1)c1cccc(F)c1	-16%	-5%	45µM*	-11%	?	-10%
c1cncc(-c2nn3cnnc3s2)c1	-4%	4%	17%	-6%	-7%	-6%
O=C(CSCCc1ccccn1)Nc1ccccn1	-4%	5%	?	-6%	-3%	?
CCc1ccccc1N1CC23C=CC(O2)C(C(=O)O)C3C1=O (stereo not drawn)	5%	4%	89µM*	-2%	0%	27µM*
CC(C)C(=O)Nc1sc2c(c1C#N)CCCCC2	-14%	-10%	-9%	0%	-8%	-12%
CCN(CC)c1ccc(/C=C2/SC(=O)N(C(C)C)C2=O)o1	-26%	0%	32µM*	-4%	?	55%
N#Cc1c(-c2ccc(F)cc2)cc(-c2ccccc2)nc1SCC(=O)NCC(=O)O	-21%	.	?	17%	.	19µM*
O=c1[nH]c(-c2ccncc2)nc2ccccc12	1%	1%	79µM*	2%	-1%	5.3µM*
Cc1cc(C)c2c(c1)C(=O)/C(=C/c1ccc(C(=O)O)cc1)CC2	-2%	4%	-28%	3%	0%	-11%
O=C(Nc1nnc(-c2ccc3c(c2)CCCC3)o1)c1ccc(Cl)cc1Cl	1%	12%	-7%	-5%	3%	21µM*
Cc1c(C(=O)N2CCOCC2)oc2c1-c1nn(CC(=O)NCc3cccc(Cl)c3)cc1CC2	.	8%	11%	.	-2%	.
CCCNC(=O)C1CC(=O)N(c2ccc(OCc3ccc(Cl)cc3)cc2)C1 (stereo not drawn)	2%	.	-6%	-5%	-2%	-19%
O=C(Nc1ncc([N+](=O)[O-])s1)c1cccs1	-1%	1%	-12%	-7%	29%	-8%
CCN(C(=O)COC(=O)CSc1ccc([N+](=O)[O-])cc1)C1CCS(=O)(=O)C1 (stereo not drawn)	0%	2%	?	.	-5%	7.5µM*
COC(=O)N1C(=O)[C@](c2ccc(Cl)cc2)(C(C)C)N1C(=O)OC	-12%	.	?	2%	-3%	24µM*
O=C(Nc1ccc(N2CCCC2)cc1)c1cccc(-c2cc3ccccc3oc2=O)c1	?	-1%	?	-5%	29%	2.7µM*
COC1=CC(=O)C(C(=O)c2ccccc2)=CC1=O	.	1%[56.1 µM]	32µM*	.	.	.
COc1ccc(C2Nc3ccccc3C(=O)N2c2ccc(F)cc2)cc1COc1ccc(NC(C)=O)cc1 (stereo not drawn)	.	0%	0%	.	22%	.
CC(Cc1ccc(O)c(O)c1)(NN)C(=O)O (stereo not drawn)	.	2%	.	.	.	.
O=C(CNC(=O)c1ccc(Br)o1)NCC(=O)OCc1ccccc1	-7%	.	8%	0%	-2%	-14%

From PubChem BioAssay
